# Experimental data as given in PubChem BioAssay.
# Where “and” joins values, the source holds several entries; their conditions need not be identical. Identical values can stand only once. A structure can be active in one record and inactive in another. Calls of active or inactive are those of the source.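 The calls were made as follows, unless noted: active = z-score of at least 1.8 in each of two replicates, scored against plate mean and spread of sample wells; inactive = the rest.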
# How the values were obtained:
# [1] = Wnt pathway potentiators raising nuclear beta-catenin – imaging, WNT3A-conditioned medium, mouse C2C12, NPC library, primary screen (AID 1117326; in the data active = nuclear beta-catenin stimulation mostly above about 4.2%, no sharp cut-off; inactive = mostly below about 10%); settings: stronger effect = higher value
# [2] = stimulators of insulin release from INS-1E, primary screen, cell-based, 5 mM glucose, NPC library (AID 1117329;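 active = compound raises insulin release from rat beta cells at 5 mM glucose, no numeric limit stated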); settings: rat INS-1E insulin secretion, at 10 µM, stronger effect = higher value
# [3] = growth inhibition of GSK3B-pretreated HCT116 cells – cell-based, CellTiter-Glo, 0.2 to 20 µM (AID 1117336;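 active = compounds lowering colon cancer cell viability after pretreatment blocking the GSK3B kinase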); settings: HCT116 viability after GSK3B inhibitor, at 20 µM, stronger effect = higher value
# [4] = inhibition of endothelial tube formation, primary screen, imaging, VEGF stimulated, CD31 staining, tube area, NPC library (AID 1117340;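 active = compound that reduces growth-factor-driven endothelial tube area in a mixed cell culture, no cutoff stated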); settings: VEGF-stimulated ADSC/ECFC co-culture, at 10 µM, stronger effect = higher value
# [5] = GLP1 release stimulators, primary, NCI-H716, NPC library (AID 1117341;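 active = compound raises GLP1 secretion from the human gut endocrine cells, with no numeric limit stated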); settings: NCI-H716 cells, at 10 µM, stronger effect = higher value
# [6] = HCT116 colon cancer cell growth inhibition, primary screen, CellTiter-Glo luminescence, NPC library (AID 1117342;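 active = compounds that lower survival of HCT116 colon cancer cells in the luminescence readout, no numeric limit stated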); settings: at 20 µM (top of the series)
# [7] = reduced SW480 viability measured with CellTiter-Glo, NPC library, primary (AID 1117343;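 active = compounds that lower viability of the colon cancer cells in the luminescence readout, with no numeric limit stated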); settings: CellTiter-Glo luminescence; at 20 µM (top of the series)
# [8] = NPC library primary testing for decreased DLD-1 cell viability via CellTiter-Glo (AID 1117346;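 active = compounds that lower survival of DLD-1 colon cancer cells in the luminescence readout, no cutoff given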); settings: DLD-1 viability, CellTiter-Glo luminescence; at 20 µM (top of the series)
# [9] = yeast 75Q aggregation reduction – 75Q-TubU reporter (AID 1593); settings: Yeast 75Q polyglutamine aggregation reporter
# [10] = blockers of cytochrome c efflux from mitochondria – biochemical, purified mitochondria (AID 1603); settings: stronger effect = lower value;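 also: mouse liver mitochondria challenged with calcium chloride; signal normalized to the plate average as 100%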
# [11] = polyglutamine aggregate formation blockers (AID 1604); settings: polyglutamine-induced protein aggregation inhibition assay; stronger effect = higher value; tested at 2.5 µM
# [12] = molecular target: 6-phosphogluconate dehydrogenase, decarboxylating (Homo sapiens) (UniProt P52209); experiment: inhibition of human phosphogluconate dehydrogenase – biochemical, recombinant enzyme, NADPH absorbance, primary screen (AID 1159550;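 active = at least 20% inhibition of 6-phosphogluconate dehydrogenase activity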); settings: recombinant 6PGD, NADPH absorbance 341 nm; at 10 µM; stronger effect = higher value
# [13] = EMT-state selective cytotoxicity in co-culture – imaging, PC-3E GFP, TEM4-18 mCherry, primary screen (AID 1345086;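 active = compounds killing one labelled cell type while sparing the other, by normalised counts and ratio limits, not self-fluorescent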;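 as to all read-outs here: cells exposed to compound for 72 h before imaging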;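 as to red/green cell ratio (normalised): normalised mesenchymal count divided by normalised epithelial count so high means epithelial killing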); settings: PC-3E GFP / TEM4-18 mCherry co-culture, imaging cell counts, at 1 µM; for red/green cell ratio (normalised): actives lie on both sides
# [14] = tested on: Aerobactin synthetase IucA (Klebsiella pneumoniae hvKP1); experiment: IucA enzyme inhibition, primary screen, biochemical, Spectrum library (AID 1346200; call rule not given here;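 also: 100% = wells without compound and 0% = wells lacking enzyme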); settings: malachite green pyrophosphate, A620, at 8 µM, stronger effect = lower value
# [15] = MELAS cybrid and Rieske KO viability enhancers – cell-based, MELAS cybrids, Rieske KO mouse fibroblasts, CellTiter-Glo, primary screen (AID 1508586;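 active = mean z-score across replicates of 1.96 or higher in either the MELAS or the Rieske mutant cell line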;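 also: z relative to plate mean and SD of compound and empty wells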); settings: low glucose
# [16] = molecular target: NAD(+) hydrolase SARM1 (Homo sapiens) (UniProt Q6SZW1); experiment: blocking NAD cleavage by SARM1 SAM-TIR – cell lysate, NAD-Glo luminescence (AID 1508614;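 active = compound whose remaining NAD level is above about 45 nM, limit read from the data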;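 also: higher remaining NAD means stronger inhibition of SARM1 NADase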); settings: SAM-TIR HEK293T lysate NADase, at 1 µM, stronger effect = higher value
# [17] = molecular target: Mitogen-activated protein kinase 7 (Homo sapiens) (UniProt Q13164); experiment: Gal4-ERK5 driven luciferase induction – cell-based, HTS, primary screen (AID 1508626;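 active = luciferase signal above three times the same-plate solvent-only control wells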;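 also: luciferase driven by Gal4-ERK5 fusion binding five Gal4 sites before minimal TATA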); settings: HeLa Gal4-ERK5 transactivation, 18 h, at 5 µM, stronger effect = higher value
# [18] = galactose survival enhancers in mitochondrial complex I cybrids – cell-based, galactose medium, ATP luminescence, primary screen (AID 1645843); settings: complex I mutant cybrid cells, 72 h, stronger effect = higher value;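 also: positive z means more ATP and so rescue of galactose-driven cybrid death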
# [19] = viability loss with induced miR-34 in A549 – imaging, A549 dox-inducible miR-34, nuclei and caspase counts, primary screen (AID 1347080;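 active = compounds whose cell count with miR-34 switched on is under 0.7 times the count with it off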); settings: A549 miR-34 inducible, Hoechst nuclei count, 48 h
# [20] = P. berghei load reduction in hepatocytes – cell-based, HepG2, luciferase luminescence, HepG2 viability, primary screen (AID 624349; in the data active = parasite load remaining mostly below about 12%, no sharp cut-off; inactive = mostly above about 10%;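 also: 100% = mean of DMSO negative control wells on the same plate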); settings: P. berghei liver stage in HepG2, luciferase luminescence, concentration not given here; parasite load remaining: stronger effect = lower value; viability: measured here: HepG2 viability without parasites
# [21] = measured here: epithelial PC-3E GFP cell survival
# [22] = measured here: mesenchymal TEM4-18 mCherry cell survival
# [23] = MELAS cybrid survival, CellTiter-Glo 48 h, stronger effect = higher value
# [24] = Rieske KO mouse fibroblast survival, CellTiter-Glo 72 h
# [25] = measured here: total cells without miR-34 induction
# Chain of Mitogen-activated protein kinase 7 (Homo sapiens) (Q13164 whole entry, looked up, the tested form may be a part): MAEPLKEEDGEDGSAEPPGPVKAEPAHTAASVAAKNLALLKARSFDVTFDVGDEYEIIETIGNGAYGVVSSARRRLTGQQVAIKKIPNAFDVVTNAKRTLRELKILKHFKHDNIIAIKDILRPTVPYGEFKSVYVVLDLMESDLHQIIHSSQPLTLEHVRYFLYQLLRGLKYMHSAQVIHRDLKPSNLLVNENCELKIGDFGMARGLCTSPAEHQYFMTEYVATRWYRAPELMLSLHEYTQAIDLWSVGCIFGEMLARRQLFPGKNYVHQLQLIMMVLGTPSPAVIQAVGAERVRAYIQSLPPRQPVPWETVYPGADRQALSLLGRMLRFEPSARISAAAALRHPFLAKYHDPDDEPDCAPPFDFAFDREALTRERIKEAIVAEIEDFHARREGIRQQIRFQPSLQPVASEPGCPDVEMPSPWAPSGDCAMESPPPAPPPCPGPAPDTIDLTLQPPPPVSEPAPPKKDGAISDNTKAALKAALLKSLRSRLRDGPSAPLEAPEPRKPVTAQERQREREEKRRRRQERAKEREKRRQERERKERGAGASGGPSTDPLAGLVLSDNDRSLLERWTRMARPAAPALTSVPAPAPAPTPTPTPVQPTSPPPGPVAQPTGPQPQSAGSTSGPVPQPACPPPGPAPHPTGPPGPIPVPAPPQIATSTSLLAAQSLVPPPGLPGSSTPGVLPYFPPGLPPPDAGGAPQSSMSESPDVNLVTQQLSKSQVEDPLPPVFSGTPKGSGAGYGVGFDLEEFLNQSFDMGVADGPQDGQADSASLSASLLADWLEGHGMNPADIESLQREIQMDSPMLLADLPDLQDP
# Chain of NAD(+) hydrolase SARM1 (Homo sapiens) (Q6SZW1 whole entry, looked up, the tested form may be a part): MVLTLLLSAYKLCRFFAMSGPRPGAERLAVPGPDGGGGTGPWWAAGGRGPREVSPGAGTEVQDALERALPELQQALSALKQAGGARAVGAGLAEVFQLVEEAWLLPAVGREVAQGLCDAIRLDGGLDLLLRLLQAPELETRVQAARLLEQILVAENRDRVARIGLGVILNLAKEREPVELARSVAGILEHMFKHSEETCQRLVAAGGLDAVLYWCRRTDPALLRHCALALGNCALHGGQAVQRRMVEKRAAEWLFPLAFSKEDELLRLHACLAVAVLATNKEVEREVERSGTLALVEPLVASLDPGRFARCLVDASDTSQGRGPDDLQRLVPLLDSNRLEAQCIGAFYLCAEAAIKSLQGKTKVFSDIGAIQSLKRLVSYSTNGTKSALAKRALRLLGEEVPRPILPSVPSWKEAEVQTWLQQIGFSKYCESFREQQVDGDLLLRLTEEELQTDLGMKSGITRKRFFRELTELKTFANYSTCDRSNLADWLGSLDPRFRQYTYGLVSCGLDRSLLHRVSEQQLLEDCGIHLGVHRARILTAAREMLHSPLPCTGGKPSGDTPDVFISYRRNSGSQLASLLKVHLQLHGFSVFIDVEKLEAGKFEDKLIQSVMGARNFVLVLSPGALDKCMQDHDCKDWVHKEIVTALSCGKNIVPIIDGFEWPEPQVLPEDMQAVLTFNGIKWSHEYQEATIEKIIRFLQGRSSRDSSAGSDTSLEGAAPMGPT
# Chain of 6-phosphogluconate dehydrogenase, decarboxylating (Homo sapiens) (P52209 whole entry, looked up): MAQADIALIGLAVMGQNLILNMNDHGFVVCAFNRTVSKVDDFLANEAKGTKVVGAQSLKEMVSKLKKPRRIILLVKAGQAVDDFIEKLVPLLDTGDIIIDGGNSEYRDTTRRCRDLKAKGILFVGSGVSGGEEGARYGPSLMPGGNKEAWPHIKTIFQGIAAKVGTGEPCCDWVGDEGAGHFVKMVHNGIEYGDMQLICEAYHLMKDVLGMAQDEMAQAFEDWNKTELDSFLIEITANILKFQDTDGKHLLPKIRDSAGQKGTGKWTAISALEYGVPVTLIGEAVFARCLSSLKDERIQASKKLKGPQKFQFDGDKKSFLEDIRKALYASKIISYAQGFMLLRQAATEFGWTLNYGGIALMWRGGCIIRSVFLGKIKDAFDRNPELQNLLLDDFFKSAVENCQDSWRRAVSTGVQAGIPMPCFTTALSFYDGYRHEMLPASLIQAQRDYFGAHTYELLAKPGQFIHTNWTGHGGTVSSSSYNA
smiles,measurement,setting,value
CCCCNC(C)(C)[P+](=O)O,nuclear beta-catenin stimulation,[1]; at 10 µM,-0.8% (inactive)
same,nuclear beta-catenin stimulation,"[1]; stimulation, at 2 µM",-0.8%
same,insulin secretion stimulation,[2],-2.5% (inactive)
same,viability decrease,[3],-0.6% (inactive)
same,tube area decrease,[4],-26.4% (inactive)
same,GLP1 secretion stimulation,[5],-3.9% (inactive)
same,inhibition of viability,[6],-4.7% (inactive)
same,viability decrease (inhibition),[7],1.4% (inactive)
same,viability decrease (inhibition),[8],-4.2% (inactive)
CC(C)N(CCC(C(N)=O)(c1ccccc1)c1ccccn1)C(C)C (configuration not stated),score,[9],1.39
same,cytochrome c release ratio,[10],1.18
same,inhibition of aggregation,[11],70.4%
same,nuclear beta-catenin stimulation,[1]; at 10 µM,0.5% (inactive)
same,nuclear beta-catenin stimulation,"[1]; stimulation, at 2 µM",1.2%
same,insulin secretion stimulation,[2],0.8% (inactive)
same,viability decrease,[3],-17.4% (inactive)
same,tube area decrease,[4],15.3% (inactive)
same,GLP1 secretion stimulation,[5],-2.8% (inactive)
same,inhibition of viability,[6],-3.87% (inactive)
same,viability decrease (inhibition),[7],18.8% (inactive)
same,viability decrease (inhibition),[8],-13.7% (inactive)
same,inhibition,[12],5.28% (inactive)
same,red/green cell ratio (normalised),[13],1.1 (inactive)
same,normalised cell number,[13]; [21],1.22
same,normalised cell number,[13]; [22],1.34
same,activity remaining,[14],102% (inactive)
same,z-score,[15]; [23],-0.238 (inactive) and 0.483 (inactive)
same,z-score,[15]; [24],-0.211 and 0.374
same,remaining NAD,[16],10 nM (inactive)
same,luciferase signal,[17],32 AU (inactive)
same,z-score,[18],0.14 (inactive) and 0.36 (inactive) and 1.19 (inactive)
CN(C)[C@@H]1C(=O)C(C(N)=O)=C(O)[C@@]2(O)C(=O)C3=C(O)c4c(O)cccc4[C@@](C)(O)[C@H]3C[C@@H]12,score,[9],0.85
same,cytochrome c release ratio,[10],2.45
same,inhibition of aggregation,[11],47.2%
same,nuclear beta-catenin stimulation,[1]; at 10 µM,1% (inactive)
same,nuclear beta-catenin stimulation,"[1]; stimulation, at 2 µM",1.9%
same,insulin secretion stimulation,[2],2.5% (inactive)
same,viability decrease,[3],-202% (inactive)
same,tube area decrease,[4],9.8% (inactive)
same,GLP1 secretion stimulation,[5],-2.8% (inactive)
same,inhibition of viability,[6],12.1% (inactive)
same,viability decrease (inhibition),[7],43.4% (inactive)
same,viability decrease (inhibition),[8],73.3% (active)
same,inhibition,[12],-5.09% (inactive)
same,red/green cell ratio (normalised),[13],0.98 (inactive) and 1.18 (inactive)
same,normalised cell number,[13]; [21],0.93 and 1.05
same,normalised cell number,[13]; [22],0.91 and 1.24
same,activity remaining,[14],92.7% (inactive)
same,cell count,[19]; [25],7550 and 8910 and 10100
same,z-score,[15]; [23],4.37 (active) and -3.68 (inactive) and 0.0486
same,z-score,[15]; [24],0.792 and -3.53 and 2.26
same,remaining NAD,[16],10 nM (inactive)
same,luciferase signal,[17],324 AU (active)
same,z-score,[18],2.65 (active)
O=c1[nH]oc2c1CCNC2,score,[9],1.55
same,cytochrome c release ratio,[10],0.75
same,inhibition of aggregation,[11],73%
same,parasite load remaining,[20],119% (inactive)
same,viability,[20],90%
same,nuclear beta-catenin stimulation,[1]; at 10 µM,0.9% (inactive)
same,nuclear beta-catenin stimulation,"[1]; stimulation, at 2 µM",-0.2%
same,insulin secretion stimulation,[2],1.95% (inactive)
same,viability decrease,[3],23.2% (inactive)
same,tube area decrease,[4],2% (inactive)
same,GLP1 secretion stimulation,[5],0.6% (inactive)
same,inhibition of viability,[6],7% (inactive)
same,viability decrease (inhibition),[7],-16.8% (inactive)
same,viability decrease (inhibition),[8],2.4% (inactive)
same,inhibition,[12],-2.26% (inactive)
same,red/green cell ratio (normalised),[13],1.27 (inactive)
same,normalised cell number,[13]; [21],0.86
same,normalised cell number,[13]; [22],1.1
same,activity remaining,[14],105% (inactive)
same,fold change,[19]; stronger effect = lower value,0.986 (inactive) and 0.895 (inactive) and 0.961 (inactive)
same,fold change,[19]; measured here: relative caspase fold change +Dox/-Dox,0.885 and 0.751 and 0.995
same,cell count,"[19]; measured here: total cells with miR-34 induction, stronger effect = lower value",10200 and 8820 and 8460
same,cell count,[19]; [25],10400 and 9850 and 8810
same,z-score,[15]; [23],0.562 (inactive)
same,z-score,[15]; [24],-0.393
same,remaining NAD,[16],10 nM (inactive)
same,luciferase signal,[17],104 AU (inactive)
same,z-score,[18],0.375 (inactive) and 2.83 (active)
